Only some compounds are listed: those with a hit (about 2.9% of all), similar ones and a draw of the others.
Mtb FBA inh: Mtb FBA enzyme inhibitors, primary screen, biochemical, fluorescence, strain H37Rv; inhibition, % at 1 µM; actives 2.3% (n = 360,000); purified M. tuberculosis FBA, fluorescence read-out;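 further: 0% = vehicle and 100% = reference inhibitor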
Target sequence (P9WQA3 whole entry, looked up): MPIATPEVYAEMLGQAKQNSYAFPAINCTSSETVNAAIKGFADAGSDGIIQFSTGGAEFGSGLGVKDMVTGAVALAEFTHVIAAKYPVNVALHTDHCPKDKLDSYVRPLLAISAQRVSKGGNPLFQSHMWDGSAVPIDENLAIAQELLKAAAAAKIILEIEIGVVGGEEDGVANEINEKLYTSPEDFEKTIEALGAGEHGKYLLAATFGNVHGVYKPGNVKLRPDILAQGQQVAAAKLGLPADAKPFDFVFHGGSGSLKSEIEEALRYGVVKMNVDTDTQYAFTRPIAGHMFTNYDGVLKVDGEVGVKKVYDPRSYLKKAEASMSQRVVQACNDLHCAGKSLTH
FadD28 binding: inhibitors of FadD28 bisubstrate probe binding, primary screen, biochemical, fluorescence polarization, single point; AID 588549, 2011; actives 0.22% (n = 360,000); Mycobacterium tuberculosis FadD28 fatty-acid-AMP ligase; inhibition, % at 12.5 µM; in the data active means inhibition above about 8.5%, passing the limit was not always enough
BioA inh: M. tuberculosis BioA enzyme inhibitors, primary screen, biochemical, plate reader, single point, HTS; 7,8-diaminopelargonic acid synthase BioA (Mycobacterium tuberculosis); purified M. tuberculosis BioA enzyme; inhibition, % at 9.99 µM; actives 0.096% (n = 360,000); AID 602481, 2012; in the data active means inhibition above about 40%
GDH-TPI counter-1: GDH-TPI coupling enzyme inhibitors, primary screen, artefact control for M. tuberculosis FBA inhibitor project, biochemical, absorbance, full deck. actives 1.2% (n = 360,000). GDH-TPI coupled enzyme counterscreen, NADH absorbance. inhibition, % at 4.8 µM; in the data active means inhibition above about 30%;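 further: 0% = DMSO wells and 100% = wells lacking the enzyme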
Mtb hypoxia rep: PubChem AID 1159583; fluorescence inhibition, % (no concentration beside the values); actives 0.1% (n = 300,000); M. tuberculosis hypoxia-regulated fluorescent reporter, fluorescence; in the data active means fluorescence inhibition mostly above about 23%, no sharp cut-off; inactive means mostly below about 17%
Mtb FBA confirm: M. tuberculosis aldolase blockers, biochemical, fluorescence, strain H37Rv, confirmation | shares compounds with Mtb FBA inh | actives 78% (n = 5,600) | purified M. tuberculosis FBA, fluorescence read-out | inhibition, % at 1 µM | AID 651616, 2012;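 further: 0% = vehicle wells and 100% = reference inhibitor wells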
GDH-TPI counter-2: GDH-TPI coupling enzyme inhibitors, artefact control for M. tuberculosis FBA inhibitor project, biochemical, fluorescence, high throughput; shares compounds with Mtb FBA inh; AID 652141, 2013; actives 81% (n = 5,600); GDH-TPI coupled enzyme counterscreen; inhibition, % at 1 µM; in the data active means inhibition above about 10%
* = called active by the depositor. Unless noted, no stated cut-off is given here; in the data, active means inhibition above about 27%; inactive means the rest.

Screening Cc1cc(=O)oc2cc(OCC(=O)NCCCN3CCOCC3)ccc12 returned Mtb FBA inh 15, FadD28 binding -3, BioA inh -2 and GDH-TPI counter-1 12.
`Nc1cccc(-c2cn3cccnc3n2)c1` gave Mtb FBA inh 6, FadD28 binding 0, BioA inh 1, GDH-TPI counter-1 7 and Mtb hypoxia rep -5.
`CCn1c(SCC(=O)NN=C/C(C)=C/c2ccco2)nnc1-c1ccccc1` gave Mtb hypoxia rep 4.
For C[C@H]1CN([C@@H](C)CO)C(=O)c2cc(C3=CCCCC3)cnc2O[C@@H]1CN(C)C(=O)Cc1cccnc1 the results were BioA inh 8.
`CCOC(=O)c1sc(N(C)C)nc1-c1ccccc1` gave Mtb FBA inh 39*, FadD28 binding 1, BioA inh -2, GDH-TPI counter-1 14, Mtb FBA confirm 136* and GDH-TPI counter-2 97*.
For O=[N+]([O-])c1ccc2c(c1)nc1n2CCSC1 the results were Mtb FBA inh 35*, FadD28 binding -1, BioA inh 3, GDH-TPI counter-1 14, Mtb hypoxia rep 11, Mtb FBA confirm 6 and GDH-TPI counter-2 -6.
Screening CCN1CCN(C(c2cc3cc4c(cc3[nH]c2=O)OCO4)c2nnnn2C(C)(C)CC)CC1 (stereo not given) returned Mtb FBA inh 94*, FadD28 binding -2, GDH-TPI counter-1 32*, Mtb hypoxia rep 3, Mtb FBA confirm 9 and GDH-TPI counter-2 1.
`CCCOc1c(Br)cc(C2C3=C(CCCC3=O)N(CC)C3=C2C(=O)CCC3)cc1OC` gave Mtb FBA inh 31*, FadD28 binding -6, GDH-TPI counter-1 5, Mtb hypoxia rep -10, Mtb FBA confirm 30* and GDH-TPI counter-2 35*.
For COc1ccc2c(c1)CCc1cnc(N)nc1-2 the results were Mtb FBA inh 106*, FadD28 binding 0, BioA inh -1, GDH-TPI counter-1 30, Mtb hypoxia rep -2, Mtb FBA confirm -3 and GDH-TPI counter-2 -2.
For O=C(NN=Cc1ccc(N2CCOCC2)cc1)c1ccncc1 the results were Mtb hypoxia rep 2.
Screening CCCCN(CC)CCCNC(=O)c1cc2cc3ccc(C)cc3nc2o1 returned Mtb FBA inh 95*, FadD28 binding -1, GDH-TPI counter-1 35*, Mtb hypoxia rep 13, Mtb FBA confirm 78* and GDH-TPI counter-2 70*.
`COc1ccc(C(=O)C=Cc2ccc3c(c2)OCO3)cc1OC` gave Mtb FBA inh 0, FadD28 binding -3 and GDH-TPI counter-1 17.
CN(C)Cc1c(C(=O)NN=Cc2cccc3ccccc23)nnn1-c1nonc1N was read as Mtb hypoxia rep 3.
Screening CCN(CC)CCN1C(=O)c2ccccc2NC1c1ccccc1F (stereo not given) returned Mtb FBA inh 68*, FadD28 binding -1, BioA inh 0, GDH-TPI counter-1 7, Mtb hypoxia rep 14, Mtb FBA confirm 169* and GDH-TPI counter-2 88*.
COc1ccc(NN=C(C#N)S(=O)(=O)C(C)(C)C)cc1 was read as Mtb hypoxia rep 2.
`CCCCCn1c(N)c(C(=O)NCCN2CCOCC2)c2nc3ccccc3nc21` gave Mtb FBA inh 65*, FadD28 binding -6, BioA inh 4, GDH-TPI counter-1 8, Mtb FBA confirm active and GDH-TPI counter-2 active.
For CN(C(=O)CSC1=NCCS1)c1ccccc1 the results were Mtb FBA inh -1, FadD28 binding 0, BioA inh 1, GDH-TPI counter-1 2 and Mtb hypoxia rep 16.
`COc1ccc2cc(C(=O)C3CCCN(C(=O)c4cc5nc(C)cc(C)n5n4)C3)ccc2c1` (stereo not given) gave Mtb FBA inh 75*, FadD28 binding -3, BioA inh -1, GDH-TPI counter-1 6, Mtb hypoxia rep -9, Mtb FBA confirm 97* and GDH-TPI counter-2 87*.
Screening C[C@H]1CN([C@@H](C)CO)C(=O)Cc2cc(NC(=O)Nc3cccc4ccccc34)ccc2O[C@H]1CN(C)C(=O)Nc1ccccc1 returned BioA inh -1.
`C[C@@H]1CN([C@H](C)CO)C(=O)c2cc(/C=C/c3ccccc3)cnc2O[C@H]1CN(C)C(=O)NC1CCCCC1` gave Mtb FBA inh 60*, FadD28 binding -1, BioA inh 1, GDH-TPI counter-1 12, Mtb FBA confirm 75* and GDH-TPI counter-2 70*.
COCC(=O)Nc1ccc2c(c1)C(=O)N(C)C[C@@H](OC)[C@H](C)CN(Cc1ccccc1)[C@@H](C)CO2 was read as BioA inh -1.
`CN(CCNC(=O)c1c[nH]c2c1ccc1ccccc12)CCNC(=O)c1c[nH]c2c1ccc1ccccc12` gave Mtb FBA inh 30*, FadD28 binding -12, GDH-TPI counter-1 22, Mtb FBA confirm 193* and GDH-TPI counter-2 173*.
Screening CCc1nnc(SCc2cn3c(C)cc(C)nc3n2)n1N returned Mtb FBA inh 39*, FadD28 binding -1, BioA inh -1, GDH-TPI counter-1 -5, Mtb hypoxia rep -4, Mtb FBA confirm 45* and GDH-TPI counter-2 53*.
Screening CN(C)c1ccc(NC(=S)NC(=O)C=Cc2ccco2)cc1 returned Mtb hypoxia rep 1.
CNC(=O)C[C@H]1CC[C@@H]2[C@@H](COc3ccc(NS(=O)(=O)c4cccc(F)c4)cc3C(=O)N2C)O1 was read as BioA inh -1.
Cc1cccn2c(=O)c3cc(C#N)c(=N)n(CCCN4CCOCC4)c3nc12 was read as Mtb FBA inh 62*, FadD28 binding 1, BioA inh 0, GDH-TPI counter-1 2, Mtb FBA confirm active and GDH-TPI counter-2 active.
`Cc1ccc(C(=O)OCC(=O)Nc2ccccc2Cl)c(O)c1` gave Mtb FBA inh 8, FadD28 binding -1, GDH-TPI counter-1 6 and Mtb hypoxia rep 12.
